Experimental data as given in PubChem BioAssay.
A number with no mark means an inactive call. The source made the active and inactive calls.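 Rule for the calls, unless noted: active = mean inhibition above 46.68%, the untreated control wells mean plus 3 SD; inactive = the rest.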

target: Nuclear receptor coactivator 3 (Homo sapiens) (UniProt Q9Y6Q9); assay: SRC3 coactivator transcriptional activity inhibitors, confirmation, cell-based, luminescence, quadruplicate (AID 588792;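 active = mean inhibition over 43.08%, the solvent-only control mean plus 3 SD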;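 note: 0% = DMSO treated cells and 100% = gossypol at 36 µM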); details: HEK293 GAL4-SRC3 luciferase reporter, at 3.6 µM, stronger effect = higher value
Sequence (Q9Y6Q9 whole entry, looked up, the tested form may be a part): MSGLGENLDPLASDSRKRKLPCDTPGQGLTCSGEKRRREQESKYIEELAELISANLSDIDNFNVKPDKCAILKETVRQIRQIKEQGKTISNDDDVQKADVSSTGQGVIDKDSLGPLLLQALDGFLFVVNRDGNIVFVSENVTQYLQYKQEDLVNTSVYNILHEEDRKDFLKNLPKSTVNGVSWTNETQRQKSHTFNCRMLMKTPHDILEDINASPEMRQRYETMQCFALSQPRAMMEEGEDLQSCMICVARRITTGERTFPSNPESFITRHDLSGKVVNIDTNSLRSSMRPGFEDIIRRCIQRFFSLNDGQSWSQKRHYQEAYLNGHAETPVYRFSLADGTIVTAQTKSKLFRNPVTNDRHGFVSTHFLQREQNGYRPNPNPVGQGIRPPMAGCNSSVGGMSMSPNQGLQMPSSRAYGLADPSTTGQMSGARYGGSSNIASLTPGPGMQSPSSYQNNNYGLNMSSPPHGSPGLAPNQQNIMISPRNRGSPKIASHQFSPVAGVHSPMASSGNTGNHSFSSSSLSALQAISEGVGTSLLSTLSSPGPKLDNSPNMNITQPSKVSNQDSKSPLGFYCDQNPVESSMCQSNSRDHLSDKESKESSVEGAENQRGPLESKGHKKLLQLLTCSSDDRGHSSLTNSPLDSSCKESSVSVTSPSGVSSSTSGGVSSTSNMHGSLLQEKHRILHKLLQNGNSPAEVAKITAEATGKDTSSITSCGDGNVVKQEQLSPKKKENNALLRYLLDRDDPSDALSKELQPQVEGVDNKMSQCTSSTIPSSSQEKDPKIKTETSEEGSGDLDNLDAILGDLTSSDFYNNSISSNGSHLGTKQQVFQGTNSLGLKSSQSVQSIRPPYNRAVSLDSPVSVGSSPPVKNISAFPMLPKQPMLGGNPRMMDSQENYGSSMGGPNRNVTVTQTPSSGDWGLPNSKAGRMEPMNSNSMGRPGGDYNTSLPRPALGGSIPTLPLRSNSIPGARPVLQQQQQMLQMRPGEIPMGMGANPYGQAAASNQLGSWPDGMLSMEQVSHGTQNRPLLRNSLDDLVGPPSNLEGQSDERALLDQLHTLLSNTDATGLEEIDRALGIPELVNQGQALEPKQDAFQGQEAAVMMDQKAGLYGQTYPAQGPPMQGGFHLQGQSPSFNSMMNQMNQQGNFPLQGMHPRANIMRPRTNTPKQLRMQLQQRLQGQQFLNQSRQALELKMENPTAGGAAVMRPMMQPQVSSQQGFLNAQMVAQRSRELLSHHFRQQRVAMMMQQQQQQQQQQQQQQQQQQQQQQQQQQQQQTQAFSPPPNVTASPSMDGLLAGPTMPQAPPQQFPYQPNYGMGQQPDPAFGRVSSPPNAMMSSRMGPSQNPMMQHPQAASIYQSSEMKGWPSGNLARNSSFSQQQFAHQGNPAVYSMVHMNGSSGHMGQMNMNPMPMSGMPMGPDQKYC

Compound	inhibition
Cc1ccc(-n2nc3c(=O)n(C(C)C(=O)NCCC4=CCCCC4)nc(C)c3c2C)cc1 (stereo not given)	22.9%
CC(C)(C)c1ccc(-c2noc(CCC(=O)Nc3cccnc3)n2)cc1	41%
COc1cc(/C=C/C(=O)c2ccc(F)cc2)cc(OC)c1OC	50.5% (active)
Cc1nnnn1/C(=C\c1ccccc1)C(=O)OCC(=O)N1CC2(C)CC1CC(C)(C)C2 (stereo not given)	22.4%
O=C(Cc1ccc(Cl)cc1)c1c[nH]c(C(=O)NCc2cccnc2)c1	95.9% (active)
COc1ccc(N(C(=O)CCl)C(C(=O)NCCc2ccccc2)c2cccs2)cc1Cl (stereo not given)	46.4% (active)
Cc1cccc(C)c1NS(=O)(=O)c1ccc(-c2cnc(C3CC3)o2)cc1	43.2% (active)
Cc1ccc(NC(=O)c2ccccc2NS(=O)(=O)c2ccc(F)cc2)cc1S(=O)(=O)N1CCCCC1	12.2%
Nc1ccc(-c2nc3ccc(C(=O)O)cc3s2)cc1	-24%
Cc1ccc(C2=NN(C(=O)CCl)C(c3ccco3)C2)o1 (stereo not given)	38.2%
COc1ccc(C(=O)C(CCC(CNC(C)(C)C)C(=O)c2ccc(OC)cc2)CNC(C)(C)C)cc1 (stereo not given)	-9.42%
Cc1ccc(C)c(N2CCN(C(=O)CCCCCn3c(=S)[nH]c4ccc(N5CCOCC5)cc4c3=O)CC2)c1	60.6% (active)
CC1CCN(c2ccc(-c3cccs3)nn2)CC1	22.9%
O=c1cc(CCl)nc(Cc2c(Cl)cccc2Cl)[nH]1	21.2%
CCC(=O)c1ccc(O)c(CC=C(C)C)c1	35.8%
O=C(O)CCn1c(O)c(C=C2N=c3ccccc3=N2)sc1=S	12.5%

test system: transactivating tegument protein VP16 (Human herpesvirus 1), Gal4-VP16 luciferase reporter; assay: VP16 transactivation inhibitors, counter-screen for SRC3 inhibitor project, cell-based, luminescence, high throughput (AID 588794; in the data active = inhibition above about 30%); details: mammalian cells, VP16-driven luciferase reporter luminescence; at 3.6 µM; stronger effect = higher value

Compound	inhibition
Cc1ccc(-n2nc3c(=O)n(C(C)C(=O)NCCC4=CCCCC4)nc(C)c3c2C)cc1 (stereo not given)	47.1% (active)
CC(C)(C)c1ccc(-c2noc(CCC(=O)Nc3cccnc3)n2)cc1	25.7%
COc1cc(/C=C/C(=O)c2ccc(F)cc2)cc(OC)c1OC	34.7% (active)
Cc1nnnn1/C(=C\c1ccccc1)C(=O)OCC(=O)N1CC2(C)CC1CC(C)(C)C2 (stereo not given)	44% (active)
O=C(Cc1ccc(Cl)cc1)c1c[nH]c(C(=O)NCc2cccnc2)c1	56% (active)
COc1ccc(N(C(=O)CCl)C(C(=O)NCCc2ccccc2)c2cccs2)cc1Cl (stereo not given)	41.7% (active)
Cc1cccc(C)c1NS(=O)(=O)c1ccc(-c2cnc(C3CC3)o2)cc1	15.3%
Cc1ccc(NC(=O)c2ccccc2NS(=O)(=O)c2ccc(F)cc2)cc1S(=O)(=O)N1CCCCC1	24%
Nc1ccc(-c2nc3ccc(C(=O)O)cc3s2)cc1	-26.4%
Cc1ccc(C2=NN(C(=O)CCl)C(c3ccco3)C2)o1 (stereo not given)	7.74%
COc1ccc(C(=O)C(CCC(CNC(C)(C)C)C(=O)c2ccc(OC)cc2)CNC(C)(C)C)cc1 (stereo not given)	4.54%
Cc1ccc(C)c(N2CCN(C(=O)CCCCCn3c(=S)[nH]c4ccc(N5CCOCC5)cc4c3=O)CC2)c1	73.1% (active)
CC1CCN(c2ccc(-c3cccs3)nn2)CC1	9.04%
O=c1cc(CCl)nc(Cc2c(Cl)cccc2Cl)[nH]1	-8.27%
CCC(=O)c1ccc(O)c(CC=C(C)C)c1	23.9%
O=C(O)CCn1c(O)c(C=C2N=c3ccccc3=N2)sc1=S	13.2%

target: Nuclear receptor coactivator 1 (Homo sapiens) (UniProt Q15788); assay: SRC1 coactivator transcriptional activity inhibitors, confirmation, cell-based, luminescence, quadruplicate (AID 588820); details: HEK293 GAL4-SRC1 luciferase reporter, at 3.6 µM, stronger effect = higher value;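 note: 0% = DMSO wells and 100% = gossypol 36 µM treated wells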
Sequence (Q15788 whole entry, looked up, the tested form may be a part): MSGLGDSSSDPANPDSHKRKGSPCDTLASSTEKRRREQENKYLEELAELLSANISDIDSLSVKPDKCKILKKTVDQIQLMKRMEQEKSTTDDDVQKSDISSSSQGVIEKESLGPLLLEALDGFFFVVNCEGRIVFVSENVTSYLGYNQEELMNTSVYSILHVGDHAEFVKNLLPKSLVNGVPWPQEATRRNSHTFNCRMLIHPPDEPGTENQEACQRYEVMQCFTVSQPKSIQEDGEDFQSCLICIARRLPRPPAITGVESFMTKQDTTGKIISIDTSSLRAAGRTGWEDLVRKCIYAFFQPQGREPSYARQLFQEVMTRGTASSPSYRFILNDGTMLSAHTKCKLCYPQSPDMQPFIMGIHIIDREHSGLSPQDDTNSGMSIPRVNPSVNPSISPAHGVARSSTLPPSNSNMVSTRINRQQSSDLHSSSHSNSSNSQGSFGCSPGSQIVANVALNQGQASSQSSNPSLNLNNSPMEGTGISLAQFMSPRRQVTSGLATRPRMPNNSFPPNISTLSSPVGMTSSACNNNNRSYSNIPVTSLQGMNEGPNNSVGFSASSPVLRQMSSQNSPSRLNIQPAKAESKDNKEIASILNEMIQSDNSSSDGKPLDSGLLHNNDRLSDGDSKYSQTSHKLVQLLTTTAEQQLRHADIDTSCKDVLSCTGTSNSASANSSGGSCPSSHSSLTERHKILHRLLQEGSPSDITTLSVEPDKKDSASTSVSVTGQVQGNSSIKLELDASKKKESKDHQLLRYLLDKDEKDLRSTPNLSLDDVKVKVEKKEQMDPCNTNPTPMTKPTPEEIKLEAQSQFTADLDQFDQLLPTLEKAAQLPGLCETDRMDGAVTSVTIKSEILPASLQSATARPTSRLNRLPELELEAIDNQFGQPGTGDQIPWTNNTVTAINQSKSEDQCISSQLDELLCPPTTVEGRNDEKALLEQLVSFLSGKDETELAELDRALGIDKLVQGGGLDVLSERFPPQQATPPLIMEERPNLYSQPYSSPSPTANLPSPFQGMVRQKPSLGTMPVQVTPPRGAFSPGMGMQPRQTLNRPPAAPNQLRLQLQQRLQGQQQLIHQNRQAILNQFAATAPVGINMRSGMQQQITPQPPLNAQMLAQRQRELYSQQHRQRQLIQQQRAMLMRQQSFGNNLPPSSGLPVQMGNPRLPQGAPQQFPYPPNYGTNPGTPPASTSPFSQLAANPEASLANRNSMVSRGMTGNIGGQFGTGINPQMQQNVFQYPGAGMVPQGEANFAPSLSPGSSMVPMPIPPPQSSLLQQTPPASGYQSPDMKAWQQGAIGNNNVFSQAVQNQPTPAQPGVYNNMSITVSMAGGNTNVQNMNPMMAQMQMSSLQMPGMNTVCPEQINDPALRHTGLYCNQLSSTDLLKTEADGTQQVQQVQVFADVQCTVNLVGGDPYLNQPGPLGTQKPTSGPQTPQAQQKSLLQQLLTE

Compound	inhibition [%]
c1ccc(-n2cnc3cc(NCc4cccs4)ccc32)cc1	-69.4
CN(Cc1cccs1)C(=O)CN1CCN(S(=O)(=O)c2ccc3c(c2)OCCCO3)CC1	-16.6
C=C1C(=O)O[C@@]23[C@H]1CC[C@@H](C)[C@@H]2CC[C@@]1(C)O[C@@H]31	1.63
Cc1cc(=O)oc2cc(OCc3ccc(C(=O)N4CCN(c5ccc([N+](=O)[O-])cc5)CC4)cc3)ccc12	10.5
COCCn1cnc2c1c(=O)n(Cc1ccccc1C#N)c(=O)n2Cc1ccccc1	-22.2
CC(O)c1nc2cc([N+](=O)[O-])ccc2n1Cc1ccccc1 (stereo not given)	-1.46
Cc1ccc(-n2ccc(-c3nn(-c4ccccc4)ccc3=O)n2)cc1	6.13
COc1ccc(C(=O)Nc2ccnn2C2CCN(C3CCC3)CC2)cc1	-28.9
O=C(Nc1ccc2c(c1)OCCO2)C(c1cc2ccccc2o1)N1CCN(C/C=C/c2ccccc2)CC1 (stereo not given)	-6.79
Cc1ccc(NNC(=O)C(=O)N2CCCCC2)cc1	-16.9
Cc1c(C)n2c(SCC(=O)NCc3ccc4c(c3)OCO4)nnc2[nH]c1=O	-1.32
CC(=O)c1cccc(NC(=O)c2ccc(CN3CCc4ccccc4C3)cc2)c1	-1.99
CCCC(C)NC(=O)C1c2ccccc2Oc2ccccc21 (stereo not given)	-0.82
COc1ccc(NC(=O)NNC(=O)COc2ccc3ccccc3c2)cc1OC	14
O=C(CN1C(=O)CCC1=O)Nc1ccc(S(=O)(=O)N2CCOCC2)cc1	-20.2
CC1CCCCN1c1ncnc2ccccc12 (stereo not given)	18.5
CCc1nnc(SCc2ccc(C(=O)OC)o2)n1N	-6.33
FC(F)(F)c1cccc(Oc2ccc3c(C(F)(F)F)cc(C(F)(F)F)nc3n2)c1	-2.81
Cc1cc2nc(C3CCCCC3)c(Cc3cccc(F)c3)n2c(C)c1Br	4.23
COc1cccc(NC(=O)CN(C)CC(=O)Nc2ccc(C)c([N+](=O)[O-])c2)c1	28
O=C1CCC/C1=c1\s/c(=C/c2cccnc2)c(=O)n1-c1ccccc1	25.6
O=C(Nc1ccccc1N1CCOCC1)c1cc(-c2ccncc2)nc2ccccc12	-29.7
COC(=O)c1ccsc1NC(=O)CN1CCN(c2ncccn2)CC1	-31.8
